Data reported in PubChem BioAssay (Tox21).
“And” between values parts separate entries of the source, which are not always exact repeats. Equal entries are not always repeated. Inconclusive results are not listed. Where a call stands in place of a potency, no number is given. Some structures have more than one record in an assay (separate samples or runs), and their calls can disagree. The source made the active and inactive calls. Calls come from the whole dose curve; as a rule, active = well fitted activation curve with a large enough effect in the signal ratio in the repeat runs (not every such curve was filed as active); inconclusive = weak or mixed curves; inactive = flat fitted curve, though single readings scatter; the % refers to the signal ratio.

assay: qHTS assay to identify small molecule agonists of H2AX (AID 1224845); details: CHO-K1 phospho-H2AX Ser139 HTRF, 3 h; series mostly up to 154 µM; activation (H2AX phosphorylation): at the top concentration
Source text: National Center for Advancing Translational Sciences [NCATS]
NIH Chemical Genomics Center [NCGC]
U.S. Environmental Protection Agency [EPA]
National Institutes of Environmental Health Sciences [NIEHS]
National Toxicology Program [NTP]
U.S. Food and Drug Administration [FDA]
HTRF phospho-H2AX (Ser139) assay (Cisbio Bioassays, US) enables the quantitative detection of the histone variant H2AX when phosphorylated on serine 139. When double-stranded DNA breaks, either by ionizing radiation or endogenous physiological processes, H2AX becomes phosphorylated at Ser139. This phospho-Ser139 serves as a sensitive biomarker for the detection of such breaks, localizing the site of DNA repair. So, HTRF phospho-H2AX Ser139 is a pertinent assay to study genome stability, the cell cycle, DNA repair, and it serves as a biomarker for cancer, and to understand aging. Wild type CHO-K1 cells were used to identify the inducers of Phospho-H2AX Ser 139 from the Tox21 10K compound collections.
Tox21 Assay Protocol Summary:
The CHO-K1 cells suspended in culture medium containing 10% FBS were dispensed at 1000 cells/ 3 ul/well in 1536-well white wall/solid bottom plates (Greiner Bio-One North America, NC) using a Multidrop Combi (Thermo Fisher Scientific Inc., Waltham, MA). After the assay plates were incubated at 37C overnight, 23 nl of compounds at 15 concentrations (from 5-48 columns) or positive control (from 1 to 4 columns) were transferred to the assay plates using a Pintool station (Wako, San Diego, CA) into each well resulting in a final DMSO concentration of 0.76%. After 3hr incubation at 37C, 1 uL/well Supplemented Lysis buffer (diluted 100 fold blocking reagent in lysis buffer) (HTRF Phospho-H2A.X (S139) Assay kit from Cisbio US Inc., Bedford, MA) was added using a Flying Reagent Dispenser (FRD) (Aurora Discovery, CA). After 10sec spin at 1000 rpm in a plate centrifuge, the assay plates were incubated at room temperature for 30 min. Then followed by the addition of 1 uL/well detection buffer (containing a mixture of two antibodies, one labeled with cryptate, Anti pH2AX (S139)-K and another labeled with d2, Anti H2AX-d2) using FRD. After incubation at room temperature for 24 hr, the time resolved fluorescence at excitation 320 nm and emissions at 665 nm and 620 nm was measured using an Envision plate reader (PerkinElmer, Waltham, MA).
Potency is the fitted concentration of half-maximal effect.

**Q.** Which Potency does the source give for `CC(C)=CC1C(C(=O)OCc2cccc(Oc3ccccc3)c2)C1(C)C` (stereo not given) here?
**A.** inactive

**Q.** For `COP(=S)(OC)SCn1nnc2ccccc2c1=O`, which Potency is on record?
**A.** inactive

**Q.** For `CNC(=S)S`, which Potency is on record?
**A.** inactive

**Q.** Which Potency does the source give for `CCC(=O)Nc1ccc(Cl)c(Cl)c1` here?
**A.** inactive

**Q.** Which Potency does the source give for `C=CC(Cl)CCl` (stereo not given) here?
**A.** inactive

**Q.** For `Clc1cccc(C(Cl)(Cl)Cl)n1`, which Potency is on record?
**A.** inactive

**Q.** With `COP(=S)(OC)Oc1ccc(Sc2ccc(OP(=S)(OC)OC)cc2)cc1` as the molecule, how does the Potency read?
**A.** inactive

**Q.** Which Potency does the source give for `CCNCC` here?
**A.** inactive

**Q.** For `CCCCCCCCCc1ccc(O)cc1`, which Potency is on record?
**A.** 102 µM (active) and 101 µM (active)

**Q.** With `NC(=O)CN1CCCC1=O` as the molecule, how does the Potency read?
**A.** inactive

**Q.** For `O=C1CCCO1`, which Potency is on record?
**A.** inactive

**Q.** With `Nc1ccc2ccccc2c1` as the molecule, how does the Potency read?
**A.** inactive

**Q.** With `[CH3][Sn]([Cl])([Cl])[Cl]` as the molecule, how does the Potency read?
**A.** inactive

**Q.** For `Oc1ccc(Cl)cc1Cc1ccccc1`, which Potency is on record?
**A.** inactive

**Q.** For `CCCCOCCOC(C)=O`, which Potency is on record?
**A.** inactive

**Q.** With `CC(O)CN(CC(C)O)CC(C)O` (stereo not given) as the molecule, how does the Potency read?
**A.** inactive

**Q.** For `CCC[CH2][Sn]([Cl])([CH2]CCC)[CH2]CCC`, which Potency is on record?
**A.** 358 nM (active) and 401 nM (active)

**Q.** Which Potency does the source give for `N#Cc1nn(-c2c(Cl)cc(C(F)(F)F)cc2Cl)c(N)c1S(=O)C(F)(F)F` (stereo not given) here?
**A.** inactive

**Q.** Which “activation (H2AX phosphorylation)” value does the source give for `CC(C)(c1ccc(OCC2CO2)cc1)c1ccc(OCC2CO2)cc1` (stereo not given) here?
**A.** 6.54% (inactive)

**Q.** With `OC(c1ccc(Cl)cc1)(c1cncnc1)c1ccccc1Cl` (stereo not given) as the molecule, how does the Potency read?
**A.** 91.4 µM (active) and inactive

**Q.** With `Cc1ccc(N=CN(C)C=Nc2ccc(C)cc2C)c(C)c1` as the molecule, how does the Potency read?
**A.** inactive

**Q.** With `CCCCCCCC[N+](C)(CCCCCCCC)CCCCCCCC` as the molecule, how does the Potency read?
**A.** inactive and 17.9 µM (active)

**Q.** Which Potency does the source give for `O=S(=O)(O)C(F)(F)C(F)(F)C(F)(F)C(F)(F)C(F)(F)C(F)(F)C(F)(F)C(F)(F)F` here?
**A.** inactive

**Q.** With `O=NN1CCOCC1` as the molecule, how does the Potency read?
**A.** inactive

**Q.** With `CCCCCCCCCCCCCl` as the molecule, how does the Potency read?
**A.** inactive

**Q.** For `CCOP(=O)(OCC)OCC`, which Potency is on record?
**A.** inactive

**Q.** With `CCCCSP(=O)(SCCCC)SCCCC` as the molecule, how does the Potency read?
**A.** inactive

**Q.** For `CC(C)(O)C#N`, which Potency is on record?
**A.** inactive

**Q.** With `ClC(Cl)(Cl)c1ccccc1` as the molecule, how does the Potency read?
**A.** inactive

**Q.** With `CC(C)(O)C(=O)Nc1ccc([N+](=O)[O-])c(C(F)(F)F)c1` as the molecule, how does the Potency read?
**A.** inactive

**Q.** Which Potency does the source give for `CCOS(=O)(=O)OCC` here?
**A.** inactive

**Q.** Which Potency does the source give for `S=c1[nH]c2ccccc2[nH]1` here?
**A.** inactive

**Q.** With `Clc1ccccc1-c1nnc(-c2ccccc2Cl)nn1` as the molecule, how does the Potency read?
**A.** inactive

**Q.** For `CCOP(=S)(OCC)SCn1c(=O)oc2cc(Cl)ccc21`, which “activation (H2AX phosphorylation)” value is on record?
**A.** -4.14% (inactive)

**Q.** With `Oc1ccc(Cl)cc1Cl` as the molecule, how does the Potency read?
**A.** inactive

**Q.** Which Potency does the source give for `CCCCOC(=O)COC(=O)c1ccccc1C(=O)OCCCC` here?
**A.** inactive

**Q.** Which Potency does the source give for `COP(=S)(OC)Oc1ccc(S(=O)(=O)N(C)C)cc1` here?
**A.** inactive

**Q.** With `OCCOCCO` as the molecule, how does the Potency read?
**A.** inactive

**Q.** With `Clc1ccc(C(Cl)(Cl)Cl)cc1` as the molecule, how does the Potency read?
**A.** inactive

**Q.** For `O=[N+]([O-])/N=C1\NCCN1Cc1ccc(Cl)nc1`, which Potency is on record?
**A.** inactive
